Test [1] in a line: A CellTox Green Cytotoxicity Assay to monitor cytotoxicity in HepG2 cells - 0 hour (AID 1224882). Note: nearly all actives have a fitted effect of over 35% in size. In a few lines:
(§1)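 HepG2 cells, 600/well, preincubated 5 h with CellTox Green dye, then exposed to Tox21 compounds in DMSO at 37 C for up to 40 h. Dead-cell DNA fluorescence read at the indicated time point.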

Test [2] can be described thus: A CellTox Green Cytotoxicity Assay to monitor cytotoxicity in HepG2 cells - 32 hour (AID 1224883). Note: nearly all actives have a fitted effect of over 50% in size. Note: potency is the fitted concentration of half-maximal effect. In a few lines:
as §1

Test [3] in a line: A CellTox Green Cytotoxicity Assay to monitor cytotoxicity in HEK293 cells - 8 hour (AID 1224884). Note: nearly all actives have a fitted effect of over 35% in size. Note: potency is the fitted concentration of half-maximal effect. The gist of the method:
(§2)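 HEK293 cells, 600/well, were preincubated 5 hours and then exposed to compounds at 37 C for up to 40 hours. A cell-impermeant cyanine dye staining dead-cell DNA was read by fluorescence at 0, 8, 16, 24, 32 and 40 h time points.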

Test [4] is described as follows: qHTS RealTime-Glo MT Cell Viability Assay in HepG2 cells - 16 hour (AID 1224885). Note: nearly all actives have a fitted effect of over 50% in size. Note: potency is the fitted concentration of half-maximal effect. The gist of the method:
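qHTS, HepG2, 600 cells/well, RealTime-Glo (NanoLuc + prosubstrate) added with cells; 5 h preincubation; DMSO compound addition; 37 C; luminescence at 0/8/16/24/32/40 h.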
On the technique in general: In qHTS, concentration-response curves come from the screen itself.

A short description of test [5]: qHTS RealTime-Glo MT Cell Viability Assay in HEK293 cells - 24 hour (AID 1224886). Note: nearly all actives have a fitted effect of over 50% in size. Note: potency is the fitted concentration of half-maximal effect. The gist of the method: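 Assay medium contained NanoLuc luciferase plus cell-permeant prosubstrate, added with HEK293 cells at 600 cells/well. After 5 h at 37 C/5% CO2 compounds were added; plates stayed at 37 C for 40 h with serial luminescence reads.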
Test [6] in a line: qHTS RealTime-Glo MT Cell Viability Assay in HEK293 cells - 8 hour (AID 1224887). Note: nearly all actives have a fitted effect of over 50% in size. Note: potency is the fitted concentration of half-maximal effect. In a few lines: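 600 cells/well were plated with the nonlytic NanoLuc/prosubstrate reagent, pre-incubated 5 h, then given 23 nL of compound in DMSO. Incubation at 37 C for 40 h, with luminescence from viable-cell-reduced substrate read repeatedly from 0 h.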
A short description of test [7]: A CellTox Green Cytotoxicity Assay to monitor cytotoxicity in HEK293 cells - 16 hour (AID 1224888). Note: nearly all actives have a fitted effect of over 35% in size. Note: potency is the fitted concentration of half-maximal effect. In a few lines:
as §2

Test [8] can be described thus: A CellTox Green Cytotoxicity Assay to monitor cytotoxicity in HepG2 cells - 8 hour (AID 1224890). Note: nearly all actives have a fitted effect of over 45% in size. Note: potency is the fitted concentration of half-maximal effect. The gist of the method:
as §1

Test [9] is described as follows: qHTS assay to identify small molecule antagonists of the estrogen receptor alpha (ER-alpha) signaling pathway using the BG1 cell line in the presence of 0.1 nM 17-beta-estradiol - cell viability counter screen (AID 1259241). Note: nearly all actives have a fitted effect of over 40% in size. Note: potency is the fitted concentration of half-maximal effect. The gist of the method: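 Viability in VM7Luc4E2 cells after 22 hr compound exposure under 0.1 nM 17beta-estradiol stimulation, by CellTiter-Fluor.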

In test [10] the target is Estrogen receptor (Homo sapiens) (UniProt P03372). The experiment in a line: qHTS assay to identify small molecule antagonists of the estrogen receptor alpha (ER-alpha) signaling pathway using the BG1 cell line in the presence of 0.1 nM 17-beta-estradiol (AID 1259244). Note: nearly all actives have a fitted effect of over 50% in size. Note: potency is the fitted concentration of half-maximal effect. In a few lines:
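VM7Luc4E2 cells (endogenous full-length ER-alpha, 4×ERE-luciferase), kept 5 days in phenol red-free, charcoal-stripped FBS medium; 4,000 cells/well. Compounds added with 0.1 nM (final) 17beta-estradiol, 22 hr at 37C; luminescence read with ONE-Glo after 30 min.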

Test [11] in a line: qHTS assay to identify small molecule HDAC inhibitors - cell viability counter screen (AID 1259365). Note: nearly all actives have a fitted effect of over 50% in size. Note: potency is the fitted concentration of half-maximal effect. The gist of the method: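 Cytotoxicity was gauged in wild-type HCT-116 cells after a brief 2hr treatment with DMSO-dissolved compounds at 37C and 5% CO2, using CellTiter-Glo luminescence developed for 30min at room temperature.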
Test [12] can be described thus: qHTS assay to identify small molecule agonists of the sonic hedgehog signaling (Shh) pathway - cell viability counter screen (AID 1259366). Note: nearly all actives have a fitted effect of over 50% in size. Note: potency is the fitted concentration of half-maximal effect. In a few lines: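 Stable Gli1-Luc NIH/3T3 clone, 2,000 cells/well. Compound exposure 24hr at 37C. Read-out: CellTiter-Fluor fluorescence.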
The nature of test [13]: qHTS assay to identify small molecule antagonists of the sonic hedgehog signaling (Shh) pathway - cell viability counter screen (AID 1259367). Note: nearly all actives have a fitted effect of over 55% in size. Note: potency is the fitted concentration of half-maximal effect. In a few lines: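 Seed 3T3 Gli1-Luc cells at 2,000 per well; incubate 4 hr; add compound in DMSO, then conditioned medium; incubate at 37C with 5% CO2; add CellTiter-Fluor after 23 hr; read fluorescence 1 hr later.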
Test [14] is described as follows: qHTS assay to identify small molecule agonists of the sonic hedgehog signaling (Shh) pathway (AID 1259368; calls by dose curve;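 note: NIH/3T3-derived 3T3Gli1-Luc cells carrying a stable Gli1-driven firefly luciferase reporter; series mostly up to about 92 µM; nearly all actives have a fitted effect of over 15% in size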). In a few lines:
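NIH/3T3-derived 3T3Gli1-Luc cells with stably integrated Gli1-driven firefly luciferase, 2,000 cells/well, compounds added after 4 hr. Incubated 24 hr at 37C, 5% CO2; luminescence read after 30 min with luciferase reagent at room temperature.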

A short description of test [15]: qHTS assay to identify small molecule antagonists of the sonic hedgehog signaling (Shh) pathway (AID 1259369; calls by dose curve; note: nearly all actives have a fitted effect of over 45% in size; note: potency is the fitted concentration of half-maximal effect). The gist of the method:
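NIH/3T3-derived Gli1-Luc reporter cells plated 4 h, dosed with compound, then stimulated with conditioned medium for 24 h at 37 C. Firefly luciferase luminescence read after 30 min with detection reagent at room temperature.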

Test [16] can be described thus: qHTS assay to identify small molecule antagonists of the androgen receptor (AR) signaling pathway using the MDA cell line in the presence of 0.5 nM R1881 - cell viability counter screen (AID 1259242). Note: nearly all actives have a fitted effect of over 45% in size. Note: potency is the fitted concentration of half-maximal effect. In a few lines:
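MDA-kb2 cells (MMTV-luciferase, AR/GR responsive) were treated with compounds plus 0.5 nM R1881 (final) for 16 hr at 37C, 0% CO2. Viability was then read in the same wells as live-cell protease fluorescence (CellTiter-Fluor, 30 min).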

Test [17] is described as follows: qHTS assay to identify small molecule HDAC inhibitors (AID 1259364). Note: nearly all actives have a fitted effect of over 45% in size. Note: potency is the fitted concentration of half-maximal effect. The gist of the method: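 Wild-type HCT-116 cells, plated overnight at 37 C, exposed to compounds 2 hr at 37 C; luminogenic HDAC-Glo substrate then added 30 min at room temperature. Luminescence reports relative endogenous class I/II HDAC activity.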
Test [18] in a line: qHTS assay to identify small molecule phospholipidosis (PLD) inducers (AID 1259344; active = well fitted curve in the direction sought with a large enough effect; an effect the other way counts as inactive or inconclusive). The gist of the method:
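Quantitative HTS in HepG2: compound plus LipidTOX Red dye for 24 h, paraformaldehyde fixation with Hoechst 33342, widefield high-content imaging; amiodarone as positive and DMSO as negative control.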

In test [19] the target is Androgen receptor (Homo sapiens) (UniProt P10275). The test is described as follows: qHTS assay to identify small molecule antagonists of the androgen receptor (AR) signaling pathway using the MDA cell line in the presence of 0.5 nM R1881 (AID 1259243). In a few lines:
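MDA-kb2 cells (MMTV-luciferase, responsive to AR and GR) at 3,000/well, rested 5 h at 37C, 0% CO2, then given compounds plus 0.5 nM R1881 (final) for 16 hr. Luciferase read with ONE-Glo after 30 min at room temperature.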

Structures are written as SMILES. Several values for one entry are separate records, joined by “and”; a condition that tells them apart may be missing. Equal entries are not always repeated. Records with an inconclusive call do not appear. A structure can be active in one record and inactive in another. Activity calls are given as the source filed them. Unless noted, calls come from the whole dose curve; as a rule, active = well fitted curve in the direction sought with a large enough effect in the repeat runs; inconclusive = weak or mixed curves; inactive = no such curve, though single readings can be large; an effect the other way counts as inactive or inconclusive.

Sequence of Estrogen receptor (Homo sapiens) (P03372 whole entry, looked up): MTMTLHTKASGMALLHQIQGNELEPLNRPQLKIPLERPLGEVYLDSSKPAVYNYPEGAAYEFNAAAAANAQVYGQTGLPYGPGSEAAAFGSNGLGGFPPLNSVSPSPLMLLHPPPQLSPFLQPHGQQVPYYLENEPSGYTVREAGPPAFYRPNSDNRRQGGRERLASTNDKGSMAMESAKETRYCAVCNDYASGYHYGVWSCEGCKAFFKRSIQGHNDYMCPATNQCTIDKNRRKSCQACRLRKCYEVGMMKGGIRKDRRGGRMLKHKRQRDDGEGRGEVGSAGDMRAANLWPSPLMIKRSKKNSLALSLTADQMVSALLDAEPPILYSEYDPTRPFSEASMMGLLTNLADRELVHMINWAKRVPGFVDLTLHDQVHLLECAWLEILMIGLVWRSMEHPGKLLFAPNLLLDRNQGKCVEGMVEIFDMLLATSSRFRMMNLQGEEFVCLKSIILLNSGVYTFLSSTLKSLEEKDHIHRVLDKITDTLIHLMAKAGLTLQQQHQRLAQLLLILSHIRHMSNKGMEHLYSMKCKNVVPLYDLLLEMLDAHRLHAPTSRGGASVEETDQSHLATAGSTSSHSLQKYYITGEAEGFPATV
Sequence of Androgen receptor (Homo sapiens) (P10275 whole entry, looked up): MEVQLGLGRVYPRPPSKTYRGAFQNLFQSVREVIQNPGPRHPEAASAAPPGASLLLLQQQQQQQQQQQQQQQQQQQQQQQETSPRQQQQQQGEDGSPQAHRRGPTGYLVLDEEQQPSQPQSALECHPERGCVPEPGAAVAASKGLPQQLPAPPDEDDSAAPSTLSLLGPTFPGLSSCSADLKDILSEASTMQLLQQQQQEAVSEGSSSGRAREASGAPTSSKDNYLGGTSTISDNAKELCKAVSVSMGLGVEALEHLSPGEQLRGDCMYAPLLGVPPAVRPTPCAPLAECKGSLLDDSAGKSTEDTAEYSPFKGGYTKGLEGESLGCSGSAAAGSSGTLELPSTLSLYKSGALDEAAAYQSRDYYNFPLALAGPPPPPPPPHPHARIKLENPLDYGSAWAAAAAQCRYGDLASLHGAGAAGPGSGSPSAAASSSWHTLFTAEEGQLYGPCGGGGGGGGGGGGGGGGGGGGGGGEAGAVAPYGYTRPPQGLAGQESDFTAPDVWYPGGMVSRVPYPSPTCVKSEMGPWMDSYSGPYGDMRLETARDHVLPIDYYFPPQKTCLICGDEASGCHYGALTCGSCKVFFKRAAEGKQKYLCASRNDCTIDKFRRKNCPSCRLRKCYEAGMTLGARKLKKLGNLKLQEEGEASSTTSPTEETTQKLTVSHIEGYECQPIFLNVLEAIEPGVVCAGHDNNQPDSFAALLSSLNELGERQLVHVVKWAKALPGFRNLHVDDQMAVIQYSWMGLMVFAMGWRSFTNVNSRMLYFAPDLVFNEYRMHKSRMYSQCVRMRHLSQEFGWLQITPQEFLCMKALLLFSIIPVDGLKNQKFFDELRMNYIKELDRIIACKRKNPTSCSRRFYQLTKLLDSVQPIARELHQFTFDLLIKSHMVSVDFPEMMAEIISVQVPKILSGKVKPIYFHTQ

Take `OCCN1CCNCC1`: the Potency result in test [1], in test [2], in test [3], in [4], in test [6] and in [7] was “inactive” throughout. Further, the Potency result in test [8], in test [9], in test [10], in test [11], in [12] and in test [13] was “inactive” throughout. Besides, the Potency result in test [14] and in test [15] was “inactive” throughout. Further, the Potency in test [5] is 7.9 µM (active).

For `O=C1Nc2ccccc2C1(c1ccc(O)cc1)c1ccc(O)cc1`, the Potency entry in [1], in test [2], in test [3], in test [4], in test [5] and in test [6] was “inactive” each time. Moreover, the Potency entry in [7], in test [8], in [16], in test [17] and in test [11] was “inactive” throughout. The Potency is 298 nM (active) in test [9]; 486 nM (active) and 237 nM (active) in test [10]; 27.3 µM (active) and 9.44 µM (active) in [12]; 48.6 µM (active) in test [13]; 34.4 µM (active) in test [15].

For the compound `CN(C)c1ccc2nc3ccc(=[N+](C)C)cc-3sc2c1`, the Potency entry in test [1], in [2], in [3], in [7], in [8] and in test [18] was “inactive” in each case. Besides, in test [14], the Potency result was “inactive”. The Potency in test [4] was 14.9 µM (active) and 17.4 µM (active) and 19 µM (active); in test [5], 2.36 µM (active) and 2.19 µM (active) and 2.68 µM (active); in test [6], 2.97 µM (active) and 2.75 µM (active) and 3.01 µM (active); in [9], 26.2 µM (active) and 27.3 µM (active) and 29.8 µM (active); in test [16] it was 6.11 µM (active) and 1.88 µM (active); in test [10], 26.2 µM (active) and 27.3 µM (active) and 29.8 µM (active). Also, the Potency was 11.7 µM (active) and 10.9 µM (active) and 13.3 µM (active) in [17]; 11.7 µM (active) and 24.3 µM (active) and 11.9 µM (active) in test [11]; 26.2 µM (active) and 43.3 µM (active) and 29.8 µM (active) in test [12]; 54.5 µM (active) in test [13]; 739 nM (active) and 1.09 µM (active) and 596 nM (active) in test [15].

For `CCN(CC)CCOc1ccc(/C(=C(\Cl)c2ccccc2)c2ccccc2)cc1`, the Potency entry in test [1], in test [9], in test [17], in [11], in test [13] and in test [14] was “inactive” each time. The Potency is 17.7 µM (active) and 21.3 µM (active) in test [2]; 39.7 µM (active) and inactive in test [3]; 31.6 µM (active) and 23.9 µM (active) in [4]; 12.6 µM (active) and 21.3 µM (active) in test [5]; 12.6 µM (active) and 21.3 µM (active) in test [6]; 35.4 µM (active) in [7]. Further, the Potency in test [8] was 35.4 µM (active) and 21.3 µM (active); in test [15], 17.6 µM (active).

Regarding `O=Nc1ccc(Nc2ccccc2)cc1`, the Potency entry in test [1], in test [3], in test [7], in test [8], in test [9] and in [10] was “inactive” throughout. Moreover, the Potency entry in [14] is “inactive”. Also, the Potency in test [2] is 49.2 µM (active) and 43.6 µM (active); in test [4], 43.6 µM (active); in test [5], 6.96 µM (active) and 9.77 µM (active); in test [6], 15.6 µM (active) and 21.9 µM (active); in [19] it was 48.8 µM (active) and 54.5 µM (active); in test [12], 24.5 µM (active) and 24.3 µM (active). In addition, the Potency is 27.4 µM (active) and 54.5 µM (active) in test [13]; 1.38 µM (active) and 2.43 µM (active) in [15].

In the case of `O=C(Oc1ccccc1)c1ccccc1O`, the Potency result in [1], in test [2], in test [3], in test [4], in test [5] and in [6] was “inactive” throughout. The Potency entry in test [7], in test [8], in test [9], in [10], in test [18] and in [12] was “inactive” each time. The Potency result in test [13] and in test [14] was “inactive” throughout. In addition, the Potency result in test [15] was “inactive and 54.5 µM (active)”.

Take `CCCCN(CCO)CCCC`: the Potency result in test [1], in test [2], in test [3], in test [4], in test [5] and in test [6] was “inactive” throughout. The Potency result in [7], in [8], in [9], in [16], in [10] and in test [17] was “inactive” throughout. Moreover, the Potency result in test [11], in test [12], in [13], in test [14] and in test [15] was “inactive” each time.

These data come from PubChem BioAssay (Tox21).
